Assay results taken from PubChem BioAssay AID463173 (ICCB-Longwood Screening Facility, Harvard Medical School, 2010).
In all, about 52,000 compounds went through this assay and about 4,300 (8.3%) were called active. Rule as the data show it: active = survival mostly below about 52% (no sharp cut-off); inactive = mostly above about 56%. The list comes from a sample in which actives are over-represented; it also holds similar structures and randomly drawn compounds.

The compounds below were run on DeltatarO mutant (assay: S. aureus survival, RN4220 and DeltatarO strains – OD600, teichoic acid synthesis inhibitors, primary screen (AID 463173)). Conditions: S. aureus RN4220 wild type/DeltatarO growth, OD600, 18 h, stronger effect = lower value, screened at 18.75 µg/mL (by protocol).

**Q.** With `Cc1ccc(Cl)cc1Nc1nn2c(=O)c3ccc(C(=O)N4CCCC(C)C4)cc3nc2s1` (centres undefined) as the compound, how does the survival read?
**A.** 73% (inactive)

**Q.** With `Clc1ccc(-c2ccc(CNCCSc3nnnn3-c3ccccc3)o2)cc1` as the compound, how does the survival read?
**A.** 52% (inactive)

**Q.** For `CCOC(=O)c1ccc(NC(=O)CCn2c(=O)c3cccn3c3ccccc32)cc1`, which survival is on record?
**A.** 91% (inactive)

**Q.** How did the survival turn out when `CCOc1ccc(-c2nnc(SCC(=O)NCCc3ccc(OC)c(OC)c3)nc2-c2ccc(OCC)cc2)cc1` was run?
**A.** 98% (inactive)

**Q.** Which survival does the source give for `CCOC(=O)c1cnc2ccc(OCC)cc2c1NCCN(C)C` here?
**A.** 95% (inactive)

**Q.** With `Clc1ccccc1Cn1cccc1C1=NC(Cc2ccccc2)CO1` (centres undefined) as the compound, how does the survival read?
**A.** 40% (active)

**Q.** `CONc1nc(NC(C)(C)C)nc(OCC#N)n1` was tested. Which survival did it give?
**A.** 97% (inactive)

**Q.** For `CCOc1ccc(CNC(=O)Cn2c(=O)c3cccn3c3ccc(F)cc32)cc1`, which survival is on record?
**A.** 80% (inactive)

**Q.** Which survival does the source give for `Cc1cccc(N2CCN(C3(c4ccccc4)C(=O)c4ccccc4C3=O)CC2)c1C` here?
**A.** 79% (inactive)

**Q.** Which survival does the source give for `O=C1C2C3C=CC(C3)C2C(=O)N1CCCCN1C(=O)C2C3C=CC(C3)C2C1=O` (centres undefined) here?
**A.** 93% (inactive)

**Q.** How did the survival turn out when `COC(=O)c1c(NC(=O)c2nc(SCc3ccc(F)cc3)ncc2Cl)sc2c1CCCC2` was run?
**A.** 47% (inactive)

**Q.** `Cc1ccc2oc(C(=O)N(Cc3cccc(F)c3)C3CCS(=O)(=O)C3)c(C)c2c1` (centres undefined) was tested. Which survival did it give?
**A.** 76% (inactive)

**Q.** For `Cc1ccccc1NC(=O)c1ccc(N(Cc2ccccc2)S(C)(=O)=O)cc1`, which survival is on record?
**A.** 66% (inactive)

**Q.** With `COc1ccc(CNC(=O)c2ccc3c(c2)N(Cc2ccccc2)C(=O)c2ccccc2S3(=O)=O)cc1` as the compound, how does the survival read?
**A.** 83% (inactive)

**Q.** Which survival does the source give for `CCc1ccc(CNC(=O)c2cc(-c3ccc(Cl)s3)nc3ccccc23)cc1` here?
**A.** 83% (inactive)

**Q.** For `Cc1cc(NC(=O)CCNS(=O)(=O)c2ccc3c(c2)CCCC(=O)N3)ccc1Br`, which survival is on record?
**A.** 76% (inactive)

**Q.** Which survival does the source give for `CC(=O)Nc1cccc(NC(=O)C2CCCN2C(=O)Nc2ccccc2Cl)c1` (centres undefined) here?
**A.** 113% (inactive)

**Q.** With `COc1cc(OC)c(N(C)C(=O)c2cc3c(s2)-c2ccccc2OC3)cc1Cl` as the compound, how does the survival read?
**A.** 60% (inactive)

**Q.** `Cc1cc(NC(=O)CN2CCC(O)CC2)nc2c1c(=O)oc1ccccc12` was tested. Which survival did it give?
**A.** 83% (inactive)

**Q.** With `Cn1c(Nc2ccc(Cl)cc2)cc(=O)n(C)c1=O` as the compound, how does the survival read?
**A.** 93% (inactive)

**Q.** Which survival does the source give for `CC(C)(C)c1ccc(C(=O)N2CCN(CCc3ccccn3)CC2)cc1` here?
**A.** 45% (inactive)

**Q.** Which survival does the source give for `Cc1cccc(C(=O)NC2=NC(c3ccc(Cl)cc3)CC(=O)N2)c1` (centres undefined) here?
**A.** 88% (inactive)

**Q.** `Cc1cc(C)cc(NC(=O)CCS(=O)(=O)c2ccc3nc(C)sc3c2)c1` was tested. Which survival did it give?
**A.** 50% (inactive)

**Q.** Which survival does the source give for `Cc1ccc2cccc(NC(=O)C(C)Oc3ccc(Cl)cc3Cl)c2n1` (centres undefined) here?
**A.** -2% (active)

**Q.** How did the survival turn out when `Cc1nc(SCC(N)=O)c2c3c(sc2n1)CCCC3` was run?
**A.** 80% (inactive)

**Q.** Which survival does the source give for `Cc1cc(-c2ccc(C)c(S(=O)(=O)NCc3cccs3)c2)on1` here?
**A.** 72% (inactive)

**Q.** With `O=C1CC(c2ccccc2)Sc2nc(-c3ccc(F)cc3)nn21` (centres undefined) as the compound, how does the survival read?
**A.** 81% (inactive)

**Q.** Which survival does the source give for `CCC(C)NC(=O)c1ccc(Cn2c(=O)c3cccn3c3cccnc32)cc1` (centres undefined) here?
**A.** 116% (inactive)

**Q.** For `C=CCNC1CCS(=O)(=O)C1` (centres undefined), which survival is on record?
**A.** 98% (inactive)

**Q.** `CC(=O)c1ccc(N2CCN(S(=O)(=O)c3ccc(-c4cc(C)no4)s3)CC2)cc1` was tested. Which survival did it give?
**A.** -5% (active)

**Q.** `O=S1(=O)c2ccccc2-c2cc(Br)ccc21` was tested. Which survival did it give?
**A.** 79% (inactive)

**Q.** `COc1cccc(-c2cc(C(F)(F)F)n3nc(C)c(-c4ccccc4)c3n2)c1` was tested. Which survival did it give?
**A.** 79% (inactive)

**Q.** Which survival does the source give for `Cc1ccc(C)c(CN2C(=O)C(O)(c3c(C)[nH]c4ccccc34)c3ccccc32)c1` (centres undefined) here?
**A.** 51% (inactive)

**Q.** For `CC(C)(C)c1ccc(S(=O)(=O)Nc2ccc(O)c(Sc3nc4ccccc4s3)c2)cc1`, which survival is on record?
**A.** -4% (active)

**Q.** `COCCNC(=O)CCCn1c(SCc2ccccc2C)nc2c(sc3ccccc32)c1=O` was tested. Which survival did it give?
**A.** 97% (inactive)

**Q.** With `CC(C)c1ccc(NC(=O)C2CCCN2S(=O)(=O)c2ccc3nc(-c4ccccc4)[nH]c3c2)cc1` (centres undefined) as the compound, how does the survival read?
**A.** 44% (inactive)

**Q.** With `CC(=O)c1cccc(NC(=O)c2cc(-c3ccc(Cl)s3)nc3ccccc23)c1` as the compound, how does the survival read?
**A.** 77% (inactive)

**Q.** Which survival does the source give for `Cc1c(NC(=O)c2cc(-c3cccc(O)c3)on2)c(=O)n(-c2ccccc2)n1C` here?
**A.** 56% (inactive)

**Q.** With `COc1ccc(Cl)cc1NC(=O)CSc1nc(-c2ccco2)cc(C(F)(F)F)n1` as the compound, how does the survival read?
**A.** 31% (active)

**Q.** `CCCCC(CC)CNC(=O)c1ccc2c(=O)n(Cc3ccc(OC)cc3)c(=O)[nH]c2c1` (centres undefined) was tested. Which survival did it give?
**A.** 84% (inactive)

**Q.** For `CSc1nc2sc3c(c2c(=O)n1Cc1ccccc1)CCC(C(C)(C)C)C3` (centres undefined), which survival is on record?
**A.** 114% (inactive)

**Q.** With `Cc1cc(C)nc(Sc2ccccc2)n1` as the compound, how does the survival read?
**A.** 76% (inactive)

**Q.** How did the survival turn out when `COC(=O)c1c(N)n(-c2ccc(OC)c(OC)c2)c2nc3ccccc3nc12` was run?
**A.** 94% (inactive)

**Q.** For `O=C(Nc1ccc(Cl)cc1Cl)c1cc(S(=O)(=O)N2CCCCCC2)ccc1F`, which survival is on record?
**A.** 76% (inactive)

**Q.** How did the survival turn out when `COc1ccc(C(=O)Nc2cccc(-c3cn4ccsc4n3)c2)c(OC)c1` was run?
**A.** 70% (inactive)

**Q.** With `CCc1cccc(CC)c1NC1=NS(=O)(=O)c2ccccc21` as the compound, how does the survival read?
**A.** 70% (inactive)

**Q.** For `Cc1ccc(-n2nc(C)c3c(C(F)(F)F)cc(-c4cccnc4)nc32)cc1C`, which survival is on record?
**A.** 42% (inactive)

**Q.** How did the survival turn out when `Cc1ccc(C)c(NC(=O)CSc2nc3nccnc3c(=O)n2CCc2c[nH]c3ccccc23)c1` was run?
**A.** 37% (active)

**Q.** How did the survival turn out when `COc1ccc(C)cc1NC(=O)NC(C)c1c(-n2cccc2)sc(C)c1C` (centres undefined) was run?
**A.** 44% (inactive)

**Q.** `Cc1c(NC(=O)c2cc(-c3ccccc3O)on2)c(=O)n(-c2ccccc2)n1C` was tested. Which survival did it give?
**A.** 51% (active)

**Q.** For `CCCSc1ncc(Cl)c(C(=O)Nc2c(C(=O)c3ccc(C)cc3)oc3ccccc23)n1`, which survival is on record?
**A.** 56% (inactive)

**Q.** With `COc1ccccc1C(=O)NCC(c1ccc(N(C)C)cc1)N1CCc2ccccc21` (centres undefined) as the compound, how does the survival read?
**A.** 46% (active)

**Q.** How did the survival turn out when `COc1ccc(CNC(=O)c2cnn(-c3ccc(OC)cc3)c2C2CCN(C(=O)OC(C)(C)C)CC2)cc1` was run?
**A.** 74% (inactive)

**Q.** How did the survival turn out when `COc1cc(C)ccc1OCCSc1nc2ccc(NC(=O)c3ccccc3F)cc2s1` was run?
**A.** 99% (inactive)

**Q.** `Cc1cccc(OCC(=O)Nc2ccc3oc(-c4ccccc4F)nc3c2)c1` was tested. Which survival did it give?
**A.** 57% (inactive)

**Q.** `COc1ccc(C2=NC(C)(C)N(CC(=O)Nc3ccc(F)c(F)c3)C2=O)cc1` was tested. Which survival did it give?
**A.** 92% (inactive)

**Q.** With `CNC(=O)C1CCC(Cn2c(=O)c3sccc3n(CC(=O)NCc3ccccc3)c2=O)CC1` (centres undefined) as the compound, how does the survival read?
**A.** 32% (active)

**Q.** `O=c1ccc2cc(S(=O)(=O)Nc3ccc(F)c(Cl)c3)ccc2[nH]1` was tested. Which survival did it give?
**A.** 89% (inactive)

**Q.** How did the survival turn out when `Cc1ccc(CN2CCSc3ccc(C(=O)Nc4ccc(C)cc4)cc32)cc1` was run?
**A.** 105% (inactive)
